# m-calpain inh: inhibitors of pig calpain II | purified calpain II, fluorogenic peptide substrate, 30 min | inhibition, % at 16 µM | actives 0.37% (n = 220,000);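 active = inhibition above about 50%, limit read from the data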
# Mcl1-Bid inh: Mcl-1/Bid interaction inhibition | Q07820 | TR-FRET Mcl-1/Bid-Dy647 peptide binding, 1536-well | inhibition, % at 21.7 µM | actives 0.97% (n = 220,000) | AID 1021;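 active = compounds that cut the binding signal by more than half at the single screening dose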;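 note: His-tagged Mcl-1 with europium anti-His antibody binding Bid BH3 peptide; 0% = Mcl-1 plus peptide wells and 100% = peptide-only wells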
# Target sequence (Q07820 whole entry, looked up): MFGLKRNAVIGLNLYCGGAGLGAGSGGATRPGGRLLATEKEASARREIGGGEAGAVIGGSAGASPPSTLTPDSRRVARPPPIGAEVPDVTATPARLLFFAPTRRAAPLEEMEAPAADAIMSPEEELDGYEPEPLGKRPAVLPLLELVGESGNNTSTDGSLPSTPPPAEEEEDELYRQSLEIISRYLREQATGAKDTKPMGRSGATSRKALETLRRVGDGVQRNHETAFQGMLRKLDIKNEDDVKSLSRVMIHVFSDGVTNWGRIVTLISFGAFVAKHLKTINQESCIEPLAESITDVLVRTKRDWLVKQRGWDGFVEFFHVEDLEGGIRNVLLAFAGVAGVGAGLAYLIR
# TNF death inh: TNF-alpha cell death inhibition in Jurkat FADD-/- cells; activation (protection from cell death), % at 10 µM; Jurkat FADD-/- TNF necroptosis rescue, ATP luminescence, 24 h; 0 = TNF only, 100 = no-TNF cells; actives 0.068% (n = 220,000);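 active = activation, meaning protection from cell death, of at least 50% relative to plate controls; inactive = activation below 50%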;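 note: necroptosis triggered by 40 ng/mL TNF-alpha added together with compound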
# Mcl1-Noxa inh: Mcl-1/Noxa interaction inhibition | AID 1022 | inhibition, % at 21.7 µM | actives 1.5% (n = 220,000) | TR-FRET Mcl-1/Noxa peptide binding, 2 h | Q07820;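 active = compounds that cut the protein-peptide binding signal by more than 50% relative to plate controls in a single-dose test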;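 note: His-tagged Mcl-1 with rhodamine Noxa BH3 peptide and terbium anti-His antibody; 0% = Mcl-1 plus Noxa peptide wells and 100% = peptide-only wells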
# L929 necroptosis: L929 zVAD cell death inhibition; L929 zVAD necroptosis rescue, ATP luminescence, 24 h; with zVAD 60 µM; actives 0.38% (n = 220,000); viability rescue, % at 10 µM; AID 1377;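 active = activation, scaled between plate controls, above about 75%, limit read from the data; inactive = activation under that limit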;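 note: 0% = zVAD with DMSO and 100% = DMSO alone without zVAD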
# Bim-Mcl-1: human Bim-Mcl-1 interaction inhibition; Q07820; Bead-based flow cytometry, Bim peptide-Mcl-1 binding; actives 0.1% (n = 190,000); inhibition, % at 10 µM; in the data active = inhibition above about 40%;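 note: 0% = no compound tracer wells and 100% = peptide blocker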
# zVAD necrop conf: confirmed blocker of zVAD induced death in L929 cells; L929 zVAD-induced necroptosis rescue, ATP luminescence, 24 h; actives 16% (n = 760); AID 463117; activation (protection from necroptosis), % at 10 µM; shares compounds with L929 necroptosis;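 active = mean protection from necroptosis of at least 50% over duplicate tests; inactive = mean protection below 50%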;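 note: 0% = cells with zVAD alone and 100% = vehicle cells without zVAD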
# Numbers without * were called inactive; i = inactive; · = no result given. Rows were chosen to be rich in hits. Some 2.8% of all compounds tested hit in one or more screens of this group.
SMILES,m-calpain inh,Mcl1-Bid inh,TNF death inh,Mcl1-Noxa inh,L929 necroptosis,Bim-Mcl-1,zVAD necrop conf
Cc1ccc(S(=O)(=O)Nc2cccc3cccnc23)cc1,-44.1,-62.6,-13.1,-81.1,0.2,-3.0,·
Fc1cccc(F)c1/C=N/Nc1ccccn1,0.5,-30.1,13.2,7.3,90.3*,1.0,24.4
Cc1ccc(CNC(=O)C(=O)NCC2CCCO2)cc1 (centres undefined),-14.7,-7.2,-1.7,-7.0,-0.5,·,·
Cc1ccc(C(=O)Nc2cccc(C(F)(F)F)c2)cc1Nc1ccccn1,-8.1,-31.2,2.9,1.4,79.2*,·,65.1*
Cc1cnc(NC(=O)c2cc3c(s2)CCCC3)s1,-29.5,9.7,47.5,8.1,79.1*,1.0,79.0*
CCOCC(=O)Nc1ccc(S(=O)(=O)N2CCOCC2)cc1,-4.6,1.5,3.8,11.6,0.0,1.0,·
COC(C[C@H]1O[C@H]1C(=O)COCc1ccccc1)OC,-14.2,-26.5,0.3,12.4,-0.4,·,·
COc1ccc(-c2cc(=O)c3cc(O)ccc3o2)cc1,21.6,-1.2,-1.9,-4.8,75.9*,3.0,30.4
Cc1cn(-c2cc(C(=O)Nc3ccc(C)c(NC(=O)C(=O)c4c[nH]c5ccccc45)c3)cc(C(F)(F)F)c2)cn1,-69.7,-41.1,-10.1,6.2,77.4*,·,70.8*
O=C(Cc1cccs1)Nc1nnc(SCC(=O)NC2CCCCC2)s1,-6.7,-12.9,0.2,8.8,0.6,0.0,·
Cc1ccc(NC(=O)c2ccccc2)cc1-n1cnnn1,13.8,-13.1,1.6,5.0,75.2*,0.0,5.5
C(=N\Nc1nc2ccccc2[nH]1)/c1ccccc1,-13.7,-78.1,12.7,13.6,84.5*,-6.0,6.7
O=C(Nc1ccc(N2CCCCC2)cc1)C(Cl)c1ccccc1 (centres undefined),-22.7,-46.3,12.7,30.2,76.8*,-3.0,6.6
O=C(Cn1cnc2ccccc21)N/N=C/c1ccccc1[N+](=O)[O-],21.3,-54.6,0.9,-6.4,-0.6,-3.0,·
COc1ccc(N=c2oc3cc(O)ccc3cc2C(=O)NCC2CCCO2)cc1 (centres undefined),i,7.8,-0.5,26.6,58.8,1.0,·
CCOc1ccccc1NC(=O)CSc1nnnn1-c1ccc(C(=O)OC)cc1,12.0,-9.0,-2.7,-16.6,77.5*,0.0,0.4
Cc1ccc(-c2cc(-c3ccc(C)o3)nc(N)c2C#N)cc1,i,-26.6,-8.2,42.5,-0.5,37.0,·
Cn1cc(C(=O)N/N=C/c2cccs2)c2ccccc21,12.9,-10.0,-2.8,21.5,80.7*,0.0,4.8
Cc1n[nH]c(C)c1S(=O)(=O)Nc1ccc2c(c1)OCCO2,-10.5,-39.6,-1.9,0.7,-0.2,-2.0,·
Cc1ccc(/C=N/Nc2nc3ccccc3[nH]2)s1,9.0,-111.9,10.8,-39.9,76.0*,-3.0,4.9
COC(=O)c1ccc(-c2ccc(/C=N/N3C(=O)C4C5C=CC(CC5)C4C3=O)o2)cc1 (centres undefined),-67.4,-6.6,5.7,14.4,83.0*,0.0,0.4
O=C(COc1cccc(-n2cnnn2)c1)Nc1ccccc1,-19.3,5.1,2.1,-0.1,73.5,8.0,·
CN(c1cccc(NC(=O)Nc2cccc(Cl)c2)c1)S(C)(=O)=O,20.9,-25.8,-2.7,14.8,31.6,-2.0,·
Clc1ccc(-c2nc(/C=N/N3CCOCC3)c3ccccn23)cc1,3.7,-27.4,-1.3,24.5,-0.8,-3.0,·
Cc1cc(C(=O)N/N=C/c2cccs2)no1,3.0,-50.7,1.6,5.2,0.4,-8.0,·
SMILES,m-calpain inh,Mcl1-Bid inh,TNF death inh,Mcl1-Noxa inh,L929 necroptosis,Bim-Mcl-1,zVAD necrop conf
COc1ccc2nc(NC(=O)CCNC(=O)c3ccccc3Cl)sc2c1,41.2,-2.0,1.6,0.0,78.0*,-2.0,2.9
O=C(c1ccc([N+](=O)[O-])cc1)N1CCSC1c1ccc(Br)cc1 (centres undefined),-14.4,-16.0,13.7,11.9,2.4,-1.0,·
COC(=O)c1ccn(Cc2ccccc2Cl)n1,-29.6,-18.9,100.0*,6.3,89.9*,1.0,81.3*
N#Cc1c(C#N)c(O)c2ccccc2c1O,-60.3,-200.8,-6.5,31.9,0.9,·,·
COCCNC(=O)c1cc(Sc2nnc(C)s2)nc2ccccc12,-14.3,-7.2,4.0,-0.1,75.5*,·,8.2
COc1ccc(C(=O)N/C(=C\c2ccc3c(c2)OCO3)C(=O)Nc2cccc(C(=O)O)c2)cc1,-17.2,0.5,0.7,5.0,2.5,0.0,·
Cc1ccccc1-n1c(SC/C(O)=C(\C#N)c2nc3ccccc3[nH]2)nnc1-c1ccncc1,-95.5,-46.4,1.2,19.5,0.2,-1.0,·
CCC(C)NC(=O)COC(=O)c1ccc(Cl)cc1O (centres undefined),-8.2,-3.6,0.7,-5.0,3.0,-1.0,·
CCNC(=O)c1c(O)c2ccccc2[nH]c1=O,-9.4,17.0,54.5*,-17.6,75.6*,-3.0,1.6
CC(C)N1CCc2c(sc(NC(=O)c3nc4ccccc4s3)c2C(N)=O)C1,-12.8,-43.9,5.5,21.4,15.9,-2.0,·
COC(=O)C(C(=O)OC)C(C[N+](=O)[O-])c1ccc(O)c(OC)c1 (centres undefined),-7.3,-16.1,1.0,8.3,-0.8,-3.0,·
COc1ccc(C(=O)Nc2ncc(C)s2)cc1S(=O)(=O)N1CCCC1,18.8,3.7,13.0,9.0,88.6*,-1.0,1.7
COc1ccccc1NC(=O)c1ccc(-c2nn(C)c(=O)c3ccccc23)cc1,3.8,-15.8,0.2,-0.6,78.2*,0.0,-0.2
Cn1nc(C(C)(C)C)cc1NC(=O)Nc1ccc(Cl)cc1,22.1,-4.3,6.5,4.1,82.3*,·,54.6*
CC(=O)N(C)c1ccc(NC(=O)Nc2ccc(C)cc2)cc1,51.4*,-16.3,-1.3,7.4,76.7*,0.0,37.2
COc1ccc(Cl)cc1NC(=O)COc1cccc(-n2cnnn2)c1,-10.4,-2.5,-0.3,6.4,80.8*,-2.0,33.3
CC1(C)CC(=O)C=C(Nc2cc(-c3ccccc3)[nH]n2)C1,7.8,-14.2,12.3,-8.1,90.8*,0.0,24.0
CC(=O)Nc1ccc(-c2nnc(SCC(=O)Nc3ccc4c(c3)oc3ccccc34)n2C)cc1,-125.0,-3.3,1.9,50.2,0.3,-1.0,·
CCN(CC)c1ccc(N/C(N)=N/c2nc(C(F)(F)F)cc(=O)[nH]2)cc1,-34.9,-28.6,-1.9,-11.8,91.2*,-1.0,0.3
O=C(C1CCCO1)N1CCN(C(=S)Nc2ccccc2Cl)CC1 (centres undefined),-2.0,-11.3,1.6,0.5,-0.4,-10.0,·
O=C(N/N=C/C=C/c1ccccc1)c1cc(C2CC2)[nH]n1,10.1,-10.1,8.2,-2.2,77.4*,·,4.3
O=C(CCl)c1ccc2[nH]c(=O)oc2c1,19.5,10.1,-2.1,41.9,0.9,·,·
O=c1/c(=C\c2ccc(F)cc2)sc2n1CCCN=2,9.6,-55.0,-0.7,12.9,75.8*,0.0,0.0
